# Source: PubChem (National Center for Advancing Translational Sciences (NCATS))
# A selection: hits, their analogues and other compounds. The true share with any hit is near 20%.
# Pf growth 48h – inhibits P. falciparum growth in the first generation, 48 h. P. falciparum luciferase growth in erythrocytes, 48 h. Potency, µM (titrated, usually from 28.7 µM), hits mostly inhibitors. actives 5.9% (n = 310,000)
#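 First compound was added to culture medium, then infected red cells at 0.1% parasitemia and 2% hematocrit (final). After incubation at 37 C under 5% CO2, luciferase detection reagent was dispensed and light output recorded.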
# Pf growth 96h – P. falciparum growth inhibition at 96 hour, primary screen for plastid delayed-death inhibitors. P. falciparum luciferase reporter growth, 96 h. Potency, µM (titrated, usually from 28.7 µM), actives largely listed as inhibitors. actives 6.9% (n = 320,000). AID 504834
#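 Parasite growth measured via integrated firefly luciferase reporter in P. falciparum. Infected erythrocytes at 2% hematocrit, 0.05% parasitemia final were treated 96 hours at 37 C under 5% CO2, and luminescence was read.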
# HCMV inh – inhibitors of human cytomegalovirus. actives 4.5% (n = 410,000). HFF cells, HCMV-luciferase reporter, 72 h; active compounds read low. activity change, negative = inhibition, % at 57.5 µM; in the data active means activity change below about -60%; inconclusive means no clear call, values can overlap the other calls; inactive means above about -39%
#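 Compounds were evaluated in HFFs infected with an HCMV luciferase reporter virus (MOI 1 PFU/cell). Luciferase in lysates collected 72 h post infection served as the replication measure.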
# Cycloheximide cs – counter-screen hit for Shiga toxin inhibitors, cycloheximide. max response, %. cell reporter, cycloheximide protein synthesis inhibition counterscreen. actives 12% (n = 300,000); in the data active means max response mostly above about 13%, no sharp cut-off; inactive means mostly below about 14%; further: read at 38.3 µM for the half of the compounds with a filed dose
# Shiga toxin inh – blocks Shiga toxin action in Vero cells. Vero cells, Shiga toxin protein synthesis inhibition reporter. inhibition, % at 38.7 µM. actives 9.2% (n = 290,000). AID 2315; in the data active means inhibition mostly above about 28%, no sharp cut-off; inactive means mostly below about 43%
# A number is an active result; - = inactive; ? = inconclusive; . = no result given; [ ] = remark or other dose. Unless noted, the call rests on the fitted dose curve; in most records, active means well fitted inhibition curve with a large enough effect; inconclusive means small, poorly fitted or top-dose-only effect, or another doubt; inactive means no such curve, though single readings can be large or run the other way.
SMILES,Pf growth 48h,Pf growth 96h,HCMV inh,Cycloheximide cs,Shiga toxin inh
COP(=O)(CC(=O)c1ccccc1)CC(=O)c1ccccc1,-,-,-,-,-
COc1cc(C(=O)NC(=S)Nc2ccc3ccccc3c2)cc(OC)c1OC,.,.,-,.,.
CC1(c2nnnn2-c2ccc3c(c2)OCCO3)CCC(=O)N1CCc1ccc(O)cc1 (stereo not drawn),.,.,-,.,.
CCOC(=O)C1CCN(C(=O)c2ccc(OC)cc2OC)CC1,-,13µM,-,-,-
CCCC1S/C(=N/N=C/c2ccc(OC)cc2)N(Cc2ccc(OC)cc2)C1=O (stereo not drawn),?,10µM,?,-,-
CCCCCC(=O)Nc1cccc(C2=NOC3(C2)C[C@H](C(N)=O)N(C(=O)c2ccccc2)C3)c1 (stereo partly drawn),?,?,-,-,-
Cc1cc(=O)[nH]c(SCC(=O)Nc2ccccc2C)n1,-,-,?,-,-
CCOC(=O)C#CC(CCc1ccccc1)OS(N)(=O)=O (stereo not drawn),?,-,-,-,-
CCOc1ccccc1/C=C/c1nc2ccccc2[nH]c1=O,-,-,-,13,-
CC1=C(C(=O)Nc2cccc(F)c2)C2(CCCCC2)OC1=O,.,.,-,.,.
CC1(C(=O)OCC(=O)NCCNC(=O)COC(=O)C2(C)CC2(Cl)Cl)CC1(Cl)Cl (stereo not drawn),-,?,-,-,-
O=C(CSc1ncc2c(n1)-c1ccc(Cl)cc1N(Cc1ccccc1)S2(=O)=O)Nc1ccccc1C(F)(F)F,.,.,-,.,.
Cc1ccc(C2c3[nH]c4ccccc4c3CCN2C(=O)CSc2ccccc2)cc1 (stereo not drawn),.,.,-,.,.
COc1ccccc1C(=O)Nc1cc2cc(Br)ccc2oc1=O,-,-,-,-,-
CNC1C(O)C(OC2C(N)CC(N)C(OC3OC(CN)=CCC3N)C2O)OCC1(C)O (stereo not drawn),-,-,.,.,.
COc1cc(OC)cc(C(=O)N[C@H](C(=O)NC23CC4CC(CC(C4)C2)C3)C(C)C)c1,10µM,.,-,-,-
Cc1c(C)n(Cc2ccccc2)c2ccc(C(=O)OCCCN(C)C)cc12,?,4.1µM,-63,-,-
Cc1ccc(S(=O)(=O)n2cnc3cc([N+](=O)[O-])ccc32)cc1C,-,-,-,-,-
CCCC1S/C(=N/N=C/c2ccc(OC)cc2)N(Cc2ccccc2)C1=O (stereo not drawn),?,.,-,-,-
CCCc1nc(NCCCOCC)c2nnn(Cc3ccccc3)c2n1,-,12µM,-,-,.
Cc1cccc(-c2noc(CN(C(C)C)S(=O)(=O)c3ccc(Br)cc3)n2)c1,.,.,-,.,.
CCCNC(=O)Nc1nc2ccccc2s1,-,-,-,51,87
O=C(C1CCN(c2nnc(-n3cccc3)s2)CC1)N1CCCCC1,-,-,-,20.4,-
O=c1[nH]c(Sc2ccc([N+](=O)[O-])cc2[N+](=O)[O-])nc2ccccc12,.,.,-,.,.
CCCCc1ccc(NC(=S)NCC2CCCO2)cc1 (stereo not drawn),-,-[5.75 µM],-,8.8,33
SMILES,Pf growth 48h,Pf growth 96h,HCMV inh,Cycloheximide cs,Shiga toxin inh
COc1ccc(NC(=O)c2cn(CC(C)C)c(=O)c3cc(OC)c(OC)cc23)cc1Cl,.,.,-,.,.
COc1ccc(Cl)cc1N1C(=O)/C(=C/c2sccc2C)N=C1SCC(=O)NC1CC1,.,.,-,.,.
O=c1c2ccccc2nnn1CCO,-,-,-,-,-
O=C(NCc1ccc2c(c1)OCO2)C1CCN(Cc2cnn(-c3ccccc3)c2-n2cccc2)CC1,?,-,-,-,-
Cc1cccc(-n2ncc3c2CCCC3NC(=O)c2ccncc2)c1C (stereo not drawn),.,.,-79,.,.
CSc1ncccc1C(=O)N1CCCC(Nc2ccc(C)c(C)c2)C1 (stereo not drawn),-,-,-,-,-
Nc1ncnc(Sc2ccccc2)c1[N+](=O)[O-],15µM,9.3µM,-,-,-
CCN(CC)CCNCc1cc(Br)ccc1OCC(=O)NCc1ccccc1,?,12µM,-,-,-
COc1ccc2nc(C)cc(Nc3ccc(C(=O)O)cc3)c2c1,-,-,.,-,-
COc1ccc(CCCc2nnc(SCC(=O)Nc3ccc(C)cc3C)o2)cc1,.,.,-,.,.
Cc1ccccc1N1CCN(c2ncnc3scc(-c4cccs4)c23)CC1,?,-,-67,-,-
Cc1cc(/C=C(/C#N)c2nc3ccccc3[nH]2)c(C)n1-c1ccccc1C(=O)O,8.3µM,-,-,-,-
Cc1cc(NC(=O)c2ccco2)cc(-c2nc3cc(Cl)ccc3o2)c1O,.,.,-61.1,.,.
Cc1ccc(C(=O)OCc2nnc(-c3ccccc3)o2)o1,-,.,-,25,-
CCSC1OC(C(COC(C)=O)OC(C)=O)C(OC(C)=O)C1NC(C)=S (stereo not drawn),.,.,-,.,.
COc1ccc(C(=O)Nc2nnc(S(=O)(=O)N3CCN(c4ccc(F)cc4)CC3)s2)cc1,.,.,-,.,.
CCCCC(=O)OC1CCC2C3CCc4cc(O)ccc4C3CC[C@]12C (stereo partly drawn),-,-,.,.,.
Nc1[nH]n(-c2ccccc2)c(=O)c1N=Nc1ccccc1[N+](=O)[O-],.,?,-,12.6,-
Cc1nc(CSc2nnc(N)s2)cs1,-,?,-,-,-
Cc1ccc(C(=O)N/C(=C\c2ccc(Cl)cc2)C(=O)NC2CCCCC2)cc1,.,.,-97.6,.,.
COc1ccc(-c2csc(N(CCc3ccc(OC)c(OC)c3)C(=O)COc3ccccc3)n2)cc1,10µM,-,-,-,-
CCOc1ccc(NC(=S)N(Cc2ccc(N(C)C)cc2)Cc2ccco2)cc1,?,-,-,16,30
OC(COCC1COc2ccccc2O1)CN1CCN(c2ccccn2)CC1 (stereo not drawn),-,-,-66,-,-
CCOc1ccc(Nc2nc(N)nc(CSC(=S)N3CCOCC3)n2)cc1,-,-,-,44,-
COc1c(O[C@H]2O[C@@H](CO)[C@@H](O)[C@@H](O)[C@@H]2O)cc2c(c1OC)-c1ccc(SC)c(=O)cc1[C@H](NC(C)=O)CC2,-,-,.,.,.
SMILES,Pf growth 48h,Pf growth 96h,HCMV inh,Cycloheximide cs,Shiga toxin inh
CN(C)c1ccc(CC(=O)N2CCCCC2c2cc(C(=O)Nc3ccccc3Cl)no2)cc1 (stereo not drawn),.,.,-,.,.
COc1ccc(N2CCN(c3ccc(C(=O)O)cc3[N+](=O)[O-])CC2)cc1,-,-,-,12,-
Cc1cc(N=NC(=O)c2ccccc2)ccc1O,-,-,-,-,-
O=C(Cc1cccs1)NC1C(=O)N2C(C(=O)[O-])=C(C[n+]3ccccc3)CSC12 (stereo not drawn),-,-,.,.,.
O=C1NC2C(=CC(O)C(O)C2O)c2cc3c(cc21)OCO3 (stereo not drawn),.,.,-77.5,.,.
N/C(=N\OC(=O)c1ccc2ccccc2c1)c1ccccn1,-,-,-83,-,-
CCOC(=O)c1cnn(-c2cccc(Cl)c2)c1N,-,-,-,34.4,60.8
O=C(Nc1ccccc1)C1=C[C@H](c2ccccc2)C[C@H](OCc2ccc(CO)cc2)O1,?,?,-,31.6,52.6
